# Assay results: PubChem BioAssay (Tox21)
# Records with an inconclusive call do not appear. Where a call stands in place of a potency, no number is given. More than one record can exist for a structure, and the calls need not agree. Calls of active or inactive are those of the source. The call rests on the fitted dose curve; in most records, active means well fitted cell-killing curve with a large enough effect in the repeat runs; inconclusive means weak or mixed curves, or effect the other way; inactive means flat fitted curve, though single readings scatter.
# Test: qHTS assay to identify small molecule agonists of the TGF-beta/Smad signaling pathway - cell viability counter screen (AID 1346829); further: nearly all actives have a fitted effect of over 45% in size
# Conditions: SBE-bla HEK293T viability, CellTiter-Glo luminescence, 5 h; series mostly up to 76.8 µM
# Text: National Center for Advancing Translational Sciences [NCATS]
# NIH Chemical Genomics Center [NCGC]
# U.S. Environmental Protection Agency [EPA]
# National Institutes of Environmental Health Sciences [NIEHS]
# National Toxicology Program [NTP]
# U.S. Food and Drug Administration [FDA]
# Transforming growth factor beta (TGF-beta) superfamily consists of a large number of structurally related dimeric proteins that act as hormones or local mediators in regulating a wide range of biological functions. This superfamily includes TGF-betas themselves, the bone morphogenetic proteins (BMPs) and the activins. These ligands induce oligomerization of serine/threonine receptor kinases and phosphorylate the cytoplasmic signaling molecules of Smad protein family. CellSensor SBE-bla HEK 293T cell line (Life Technologies, Carlsbad, CA), responsive to TGF-beta was used to screen Tox21 10K compound library for identification of agonists/antagonists of the Smad signaling pathway. This cell line contains a beta-lactamase reporter gene under control of the Smad binding element (SBE) stably integrated into HEK 293T cells. Also cytotoxicity of the compounds was tested in parallel by measuring the cell viability using CellTiter-Glo assay system in the same wells.
# Tox21 Assay Protocol Summary:
# SBE-bla HEK 293T cells were dispensed at 4,000/well in 6 uL of assay medium into black wall/clear-bottom 1536-well plates using a Multidrop Combi (ThermoFisher Scientific, Waltham, MA) dispenser. After the assay plates were incubated at 37 C and 5% CO2 for an overnight, 23 nL of compounds dissolved in DMSO, positive controls or DMSO only was transferred to the assay plate by a Pintool station (Kalypsys, San Diego, CA). The assay plates were incubated at 37 C and 5% CO2 for 5 hr. One uL of LiveBLAzer B/G FRET substrate (Life Technologies) was added using a Flying Reagent Dispenser (FRD, Aurora Discovery, San Diego, CA) and the plates were incubated at room temperature for 2 hr. Fluorescence intensity (405 nm excitation, 460 nm and 530 nm emissions) was measured using an Envision plate reader (PerkinElmer, Shelton, CT). For cytotoxicity read, 4 uL of CellTiter-Glo reagent (Promega Corporation, Madison, WI) was added to each well of the assay plates using FRD. After 30min incubation at room temperature, the luminescence intensity was measured using ViewLux plate reader (PerkinElmer).
# Potency means the concentration at half of the fitted maximal effect.
row,Structure (SMILES),Potency
1,COC(=O)c1ccc(C=O)cc1,inactive
2,CCOC(=O)C(C)(C)Oc1ccc(Cl)cc1,inactive
3,Cc1cnc(NC(=O)C2=C(O)c3ccccc3S(=O)(=O)N2C)s1,inactive
4,Cc1cccc(Nc2cc(Cl)nc(SCC(=O)O)n2)c1C,inactive
5,NC(=O)c1ccc([N+](=O)[O-])cc1Cl,inactive
6,CCCCNC(=O)NS(=O)(=O)c1ccc(N)cc1,inactive
7,CCCCOC(=O)CCCCCCCCC(=O)OCCCC,inactive
8,CC(=O)OC/C=C(C)/C=C/C=C(C)/C=C/C1=C(C)CCCC1(C)C,inactive
9,CCN(CC)CCOC(=O)c1ccc(N)cc1,inactive
10,CC(C)(C)CC(C)(C)c1ccc(O)c(-n2nc3ccccc3n2)c1,44.3 µM (active) and inactive
11,Nc1cccc(N)c1,inactive
12,OCCCc1ccccc1,inactive
13,C#C[C@]1(O)CC[C@H]2[C@@H]3CCC4=CC(=O)CC[C@@H]4[C@H]3CC[C@@]21CC,inactive
14,CC1=NN(c2ccccc2)C(=O)C1,inactive
15,CC(C)(C)NCC(O)c1ccc(O)c(CO)c1 (stereo not given),inactive
16,COc1ccccc1O,inactive
17,COCCOCCOC,inactive
18,NC(N)=NC(N)=NCCc1ccccc1,inactive
19,Cn1cnc2c1c(=O)[nH]c(=O)n2C,inactive
20,CN(C)C=O,inactive

row,Structure (SMILES),Potency
1,COc1ccccc1NC(=O)CC(C)=O,inactive
2,C/C=C/c1ccc(O)c(OC)c1,inactive
3,COc1cc(C=O)ccc1O,inactive
4,O=C(OCc1ccccc1)c1ccccc1,inactive
5,O=c1c(-c2ccc(O)cc2)coc2cc(O)cc(O)c12,inactive
6,NC(=O)N/N=C/c1ccc([N+](=O)[O-])o1,inactive
7,CC1=C(/C=C/C(C)=C/C=C/C(C)=C/C(=O)O)C(C)(C)CCC1,inactive
8,O=C(O)Cc1cccc2ccccc12,inactive
9,c1ccc2[nH]c(-c3cscn3)nc2c1,inactive
10,CCn1cc(C(=O)O)c(=O)c2ccc(C)nc21,inactive
11,CN(C)Cc1cc(CN(C)C)c(O)c(CN(C)C)c1,inactive
12,NC(=O)NO,inactive
13,CC(C)Cc1ccc(C(C)C(=O)O)cc1 (stereo not given),inactive
14,CC(O)COc1ccccc1 (stereo not given),inactive
15,NC(=O)OCC(COC(N)=O)c1ccccc1,inactive
16,O=[N+]([O-])c1ccc(O)cc1,inactive
17,O=c1cc[nH]c(=O)[nH]1,inactive
18,C[C@]12CC[C@@H]3c4ccc(O)cc4CC[C@H]3[C@@H]1CCC2=O,inactive
19,Cc1c(N(C)CS(=O)(=O)O)c(=O)n(-c2ccccc2)n1C,inactive
20,COC(=O)c1ccc(O)cc1,inactive
